Screening data (PubChem BioAssay)
DT40 TDP1 CPT – DT40-hTDP1 cell growth loss with CPT; Potency, µM (titrated, usually from 46.2 µM), most hits filed as inhibitors; actives 12% (n = 420,000); chicken DT40 Tdp1-/-;hTDP1 cells + 20 nM CPT, ATP luminescence, 48 h; AID 686979; further: nearly all actives have a fitted effect of over 55% in size
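Chicken DT40 Tdp1-/- cells stably complemented with human TDP1 were seeded at 400 cells/well in medium containing 20 nM camptothecin, exposed to pin-transferred compounds, and grown at 37 °C for at least 48 hr. Viability was read as ATP luminescence.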
HT1080-NT tox – kills 2HG-producing HT-1080-NT fibrosarcoma cells; Potency, µM (titrated, usually from 46.1 µM), most hits filed as cytotoxic; actives 1.6% (n = 360,000); HT-1080-NT fibrosarcoma viability, CellTiter-Glo ATP luminescence, 48 h;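 further: NT is the 2HG producing partner of a matched IDH1 knockdown line; nearly all actives have a fitted effect of over 55% in size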
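Compounds were tested in concentration-response format on HT-1080-NT cells for 48 hours at 37 degrees C. Cell viability came from CellTiter-Glo luminescence; curves were classified by r2, response magnitude and activity.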
IL1B secr inh – inhibitors of inflammasome signaling (IL-1 beta secretion); THP-1 LPS/ATP IL-1B secretion, AlphaLISA, 16 h; stronger effect = lower value; activity change, % at 57.5 µM; actives 4.7% (n = 360,000); AID 743279; in the data active means activity change below about -50%; inconclusive means mostly about -30% to -49%
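Secreted IL-1B measured by AlphaLISA bead assay after 16 h compound exposure of THP-1 cells; compounds (final up to 57.5 uM) added 1 h before LPS (250 ng/mL) and ATP (1.25 mM) stimulation; lower signal means less secretion.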
HT1080 IDH1KD tx – HT-1080 IDH1 knockdown cell toxicity (counter line); Potency, µM (top dose mostly 46.1 µM), usual class: cytotoxic; HT-1080 IDH1 knockdown viability, ATP luminescence, 48 h; actives 2% (n = 360,000)
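Knockdown cells (IDH1KD HT-1080) received compounds 2 h after plating at 750 cells/well and were kept 48 h at 37 °C in 5% FBS RPMI. A CellTiter-Glo luminescence read gave % activity for curve fitting.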
TDP1 cell noCPT – qHTS for Inhibitors of human tyrosyl-DNA phosphodiesterase 1 (TDP1): qHTS in cells in absence of CPT; DT40 Tdp1-/- hTDP1 cells, no CPT, ATP luminescence, 48 h; Potency, µM (series often up to 46.2 µM), most hits filed as inhibitors; actives 15% (n = 420,000); AID 686978, 2013; further: nearly all actives have a fitted effect of over 55% in size
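No-CPT arm: Tdp1-/-;hTDP1 DT40 cells (400/well) plus compounds, incubated ≥48 hr at 37 °C. Readout CellTiter-Glo luminescence.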
A number is an active result; n = inactive; u = inconclusive; x = no result given; ! = not confirmed by another sample. In the library only some 19% were active in any assay of this set; here they are far more common. Unless noted, the call rests on the fitted dose curve; in most records, active means well fitted curve in the direction sought with a large enough effect; inconclusive means small, poorly fitted or top-dose-only effect, or another doubt; inactive means no such curve, though single readings can be large; an effect the other way counts as inactive or inconclusive.

SMILES	DT40 TDP1 CPT	HT1080-NT tox	IL1B secr inh	HT1080 IDH1KD tx	TDP1 cell noCPT
CN(C)CCc1cc2c(c3c1ccc1ccccc13)OCO2	21µM!	u	-96	u	21µM!
CCN(Cc1ccc(OC)c(F)c1)C(C)C(=O)Nc1ccc(S(=O)(=O)N2CCCC2)cc1 (stereo not given)	u	n	n	n	21µM
Fc1ccccc1CNc1ccc(Cl)cc1	n	n	n	n	n
CCC1(c2ccc(F)cc2)NC(=O)N(CC(=O)N(C)C2CCS(=O)(=O)C2)C1=O (stereo not given)	n	n	n	n	n
Cc1ccc(Sc2c([N+](=O)[O-])ncn2C)cc1	20.6µM	n	n	n	u
Nc1cc(N)nc(SCC(=O)NCCC2=CCCCC2)n1	n	n	n	n	n
CCc1sc(N(C(=O)Cc2ccccc2)c2ccccc2F)nc1-c1ccc(C)cc1	u	n	n	n	16µM
COc1cc2oc(=O)cc(-c3ccc(-c4ccc(C(F)(F)F)cc4)cc3)c2c(OC)c1OC	u	n	n	n	u
COc1ccc([N+](=O)[O-])c2c1CCN2C(=O)CC[C@H](N)C(=O)O	n	x	x	x	n
COc1ccc(-c2noc(CCC(=O)NCc3ccc(C)cc3)n2)cc1	n	x	x	x	n
COc1cccc(-c2nc(CS(=O)(=O)CC(=O)NCCc3ccc(OC)cc3OC)c(C)o2)c1	18µM	n	u	n	23µM
CSCCC(C(=O)Nc1c(C)cccc1C)N1CCN(c2ccc(C(F)(F)F)cn2)CC1 (stereo not given)	n	n	n	n	n
O=C(CN1C(=O)NC2(CCCCCCC2)C1=O)Nc1ccc(OC(F)F)cc1	23.1µM	n	n	n	18.4µM
CC1(CC(=O)N/N=C/c2cc([N+](=O)[O-])c(O)cc2O)OCCO1	u	n	n	n	u
Cc1cccc(NC(=O)c2ncn3c2C(=O)N[C@@H](C)C3)c1	n	n	n	n	u
COc1ccc(NCc2cc(=O)oc3cc(NC(C)=O)ccc23)cc1	n	n	n	n	n
O=C(NC12CC3CC(CC(C3)C1)C2)c1ccccc1	n	n	n	n	n
O=C(c1ccccc1)c1ccc(OCC(O)CNCc2ccc(Cl)cc2)cc1 (stereo not given)	u	n	-60	n	u
CC1CCCCN1S(=O)(=O)c1ccc(N(C(=O)c2cnccn2)C(C(=O)NC2CCCCC2)c2cccs2)cc1 (stereo not given)	u	n	-63	n	u
FC(F)(F)c1ccccc1/C=N/n1c(COc2ccccc2)n[nH]c1=S	n	n	n	n	n
COc1ccc(CN2C[C@]3(CO)O[C@@H](CO)C[C@@H]3S2(=O)=O)cc1	n	n	n	n	n
CN(C(=O)c1cccc(NC(=O)Cc2ccc(NC(=O)C3CCCN(C(=O)C4CCCCC4)C3)cc2)c1)C1CCCC1 (stereo not given)	u	n	n	n	u
COc1ccccc1Nc1nc(N)nc(-c2cc3ccccc3o2)n1	n	n	n	n	u
COc1ccc(Nc2c3ccccc3nc3ccccc23)cc1	u	9.2µM	-98.0	11.6µM	u
O=C1NC[C@@H](CCCCN2C[C@H](Cc3ccc(O)cc3)N(CCc3ccc(O)cc3)C(=O)C2=O)N(CCc2ccccc2)C1=O	n	n	n	n	n
SMILES	DT40 TDP1 CPT	HT1080-NT tox	IL1B secr inh	HT1080 IDH1KD tx	TDP1 cell noCPT
C/C(=N/NC(=O)c1ccc(-c2ccccc2)cc1)c1cc(O)cc(O)c1	21µM	u	u	u	16µM
O=[N+]([O-])c1cc(/C=N/N2CCCCC2)ccc1Cl	n	n	n	n	u
C=Cc1ccc(S(=O)(=O)O)cc1	n	x	x	x	n
CCCCN(C(=O)c1cc(-c2ccc(F)cc2)nc2ccccc12)c1c(N)n(CCCC)c(=O)[nH]c1=O	u	n	-69.7	n	u
COc1ccc(NC(=O)C2CCCO2)cc1 (stereo not given)	n	n	n	n	n
Cc1cc(C(=O)N/N=C/c2ccc([N+](=O)[O-])s2)c2ccccc2n1	25.9µM	u	-78.7	u	14.6µM
COC(=O)c1ccc(C(=O)OC)c(NC(=O)COC(=O)CCOc2ccc(C)cc2)c1	n	n	n	n	n
CCCCCCCCCCOCC(O)CN (stereo not given)	6.68µM	x	x	x	6.68µM
CCNC(=O)C1(C)CCCN(C(=O)c2ccc3sccc3c2)C1 (stereo not given)	n	n	n	n	n
CC(OC(=O)Cc1n[nH]c(=O)c2ccccc12)C(=O)Nc1cc(Cl)cc(Cl)c1 (stereo not given)	u	n	n	n	23.1µM
Cc1sc2cc3c(c(C(=O)c4ccccc4)[n+]2c1C)-c1cccc2cccc-3c12	1µM	8.2µM	-97	8.2µM	1.3µM
O=C(O)/C=C/c1ccc(S(=O)(=O)NCc2cccnc2)cc1	u	n	n	n	n
COc1ccc(OC)c(C(=O)Nc2c(O)ccc3ccccc23)c1	21µM	n	u	n	16µM
CCc1cccc(C)c1NC(=O)c1ccc2c(c1)CCN2S(=O)(=O)c1ccc(Cl)cc1	u	x	x	x	9.2µM
Cn1c(=O)c(=O)n(C)c2cc(N3CCCC3)c(NS(=O)(=O)c3ccc(F)cc3)cc21	n	n	n	n	n
COc1ccc(CNC(=O)Cn2nc(N3CCN(c4ccccc4)CC3)ccc2=O)c(OC)c1	u	x	x	x	14.6µM
Cc1cccc2sc(N(CCCN(C)C)C(=O)c3ccc4ncsc4c3)nc12	u	n	u	n	u
C/C(=N\NC(=S)NCc1ccccc1)c1ccc2c(c1)OCCO2	16µM	n	n	n	23µM
Cc1cc(Br)ccc1NC(=O)CNC(=O)Cn1ncc(Cl)c(Cl)c1=O	4.1µM	3.7µM	-98	2.6µM	3.7µM
COc1cccc(/C=N/Nc2nn3cnnc3c3ccccc23)c1	13µM	n	n	n	20.6µM
N/C(=N\OCC(=O)Nc1ccc(F)c(Cl)c1)c1ccccc1	23.1µM	n	n	n	u
CCOC(=O)C(NC(=O)c1ccccc1)(OCC1(CC)COC1)C(F)(F)F (stereo not given)	n	n	n	n	n
O=C(CSc1nnc(CNC(=O)c2ccco2)o1)c1ccc(Cl)cc1	n	n	-106	n	u
O=C(CNC(=O)OCc1ccccc1)NC(Cc1cnc[nH]1)C(=O)O (stereo not given)	u	n	n	n	16µM
